Laboratory results taken from PubChem BioAssay (NCI).
This is part of a sample that, as a whole, favours compounds with a hit. Of some 83,000 tested, about 20% had one in any assay.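 Cell lines were cultured in 96-well plates, exposed to a single compound concentration, and assessed for percent growth 48 hours later.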 The source made the active and inactive calls. Rule for the calls: active = growth percent below 10; inactive = the rest.

Assays:
Assay in all cases: NCI-60 one-dose screen, 48 h (100 = growth as untreated, 0 = no growth, -100 = all killed)
Conditions in all cases: 10 µM
SR leukemia = system: SR leukemia
RPMI-8226 leukemia = system: RPMI-8226 leukemia
OVCAR-8 ovarian = system: OVCAR-8 ovarian
OVCAR-5 ovarian = system: OVCAR-5 ovarian
OVCAR-4 ovarian = system: OVCAR-4 ovarian
SK-OV-3 ovarian = system: SK-OV-3 ovarian
IGROV1 ovarian = system: IGROV1 ovarian
OVCAR-3 ovarian = system: OVCAR-3 ovarian
HS 578T breast = system: HS 578T breast
NCI/ADR-RES ovarian = system: NCI/ADR-RES ovarian

Measured: growth

CC1=NN(C(=O)c2nn(-c3ccc(Cl)cc3)cc2O)C(=O)C1
inactive: RPMI-8226 leukemia 13.7% | OVCAR-8 ovarian 29.4% | OVCAR-5 ovarian 63.5% | OVCAR-4 ovarian 29.9% | SK-OV-3 ovarian 34% | IGROV1 ovarian 34.8% | HS 578T breast 31.8% | NCI/ADR-RES ovarian 31.6%
active: SR leukemia -39.3% | OVCAR-3 ovarian -6.37%

Cc1ccc(/C=C/C(=O)C(=O)/C=C/c2ccc(C)cc2)cc1
inactive: SR leukemia 68% | RPMI-8226 leukemia 45.2% | OVCAR-8 ovarian 109% | OVCAR-5 ovarian 97.8% | OVCAR-4 ovarian 98.6% | SK-OV-3 ovarian 109% | IGROV1 ovarian 94.4% | OVCAR-3 ovarian 112% | HS 578T breast 92.6% | NCI/ADR-RES ovarian 103%

C[C@@H](O)[C@H]1C(=O)N2C(C(=O)O)=C(SC3CN[C@H](C(=O)N(C)C)C3)[C@H](C)[C@H]12 (stereo not given in full)
inactive: SR leukemia 123% | RPMI-8226 leukemia 96.5% | OVCAR-8 ovarian 107% | OVCAR-5 ovarian 100% | OVCAR-4 ovarian 114% | SK-OV-3 ovarian 115% | IGROV1 ovarian 101% | OVCAR-3 ovarian 116% | HS 578T breast 102% | NCI/ADR-RES ovarian 101%

CC(=O)Nc1ccc(S(=O)(=O)c2ccnc3cc(Cl)ccc23)cc1
inactive: SR leukemia 83.3% | RPMI-8226 leukemia 72.1% | OVCAR-8 ovarian 73.3% | OVCAR-5 ovarian 100% | OVCAR-4 ovarian 81.4% | SK-OV-3 ovarian 88% | IGROV1 ovarian 98.2% | OVCAR-3 ovarian 76% | HS 578T breast 85.2% | NCI/ADR-RES ovarian 77.3%

Cc1cc(Cl)ccc1Nc1nc(C(F)(F)F)ccc1C(=O)N/N=C/c1cccc(O)c1
active: SR leukemia -13% | HS 578T breast -17.5%
inactive: RPMI-8226 leukemia 24.1% | OVCAR-8 ovarian 62.6% | OVCAR-5 ovarian 51.1% | OVCAR-4 ovarian 33.8% | SK-OV-3 ovarian 38.8% | IGROV1 ovarian 27.7% | OVCAR-3 ovarian 35.9% | NCI/ADR-RES ovarian 26.6%

CN(C)CCN(Cc1ccccc1)c1ccc2ccccc2n1
inactive: SR leukemia 98.6% | RPMI-8226 leukemia 89.5% | OVCAR-8 ovarian 102% | OVCAR-5 ovarian 95% | OVCAR-4 ovarian 97.4% | SK-OV-3 ovarian 97.2% | IGROV1 ovarian 95.1% | OVCAR-3 ovarian 103% | HS 578T breast 92.4% | NCI/ADR-RES ovarian 94.2%

CNC(=O)c1cn(C2CC2)c2cc(N3CCN(C(=O)c4cc(OC)c(OC)c(OC)c4)CC3)c(F)cc2c1=O
inactive: SR leukemia 92.2% | RPMI-8226 leukemia 97.6% | OVCAR-8 ovarian 100% | OVCAR-5 ovarian 96% | OVCAR-4 ovarian 98.6% | SK-OV-3 ovarian 103% | IGROV1 ovarian 102% | OVCAR-3 ovarian 106% | HS 578T breast 101% | NCI/ADR-RES ovarian 96.7%

CCCCCOC(=O)Nc1nc(=O)n(C2O[C@H](C)[C@@H](O)[C@H]2O)cc1F (stereo not given in full)
inactive: SR leukemia 101% | RPMI-8226 leukemia 101% | OVCAR-8 ovarian 92.3% | OVCAR-5 ovarian 104% | OVCAR-4 ovarian 109% | SK-OV-3 ovarian 93.4% | IGROV1 ovarian 107% | OVCAR-3 ovarian 106% | HS 578T breast 104% | NCI/ADR-RES ovarian 96.4%

COc1cc2c(Nc3ccc(-c4ccc(N)cc4)cc3)ncnc2c(OC)c1OC
inactive: SR leukemia 31.8% | RPMI-8226 leukemia 39.5% | OVCAR-8 ovarian 41.2% | OVCAR-5 ovarian 40.1% | OVCAR-4 ovarian 51.4% | SK-OV-3 ovarian 36.1% | IGROV1 ovarian 22.5% | OVCAR-3 ovarian 41.4% | HS 578T breast 70.6% | NCI/ADR-RES ovarian 48.9%

S=c1cnc2ccccc2[nH]1
inactive: SR leukemia 103% | RPMI-8226 leukemia 100% | OVCAR-8 ovarian 96.2% | OVCAR-5 ovarian 104% | OVCAR-4 ovarian 105% | SK-OV-3 ovarian 96% | IGROV1 ovarian 97.2% | OVCAR-3 ovarian 106% | HS 578T breast 91.5% | NCI/ADR-RES ovarian 98.6%

NS(=O)(=O)c1ccc(N2N=C(c3ccccc3)CCC2=O)cc1
inactive: SR leukemia 66.5% | RPMI-8226 leukemia 94.5% | OVCAR-8 ovarian 98% | OVCAR-5 ovarian 112% | OVCAR-4 ovarian 95.8% | SK-OV-3 ovarian 113% | IGROV1 ovarian 105% | OVCAR-3 ovarian 158% | HS 578T breast 113% | NCI/ADR-RES ovarian 98%

CCN(CC)CCOC(=O)c1cc(OCc2ccccc2)c(OCc2ccccc2)c(OCc2ccccc2)c1
inactive: RPMI-8226 leukemia 32.9% | OVCAR-8 ovarian 56.3% | OVCAR-5 ovarian 83.3% | OVCAR-4 ovarian 75.5% | SK-OV-3 ovarian 100% | IGROV1 ovarian 42.6% | OVCAR-3 ovarian 64.9% | HS 578T breast 66.3% | NCI/ADR-RES ovarian 52.5%
active: SR leukemia 1.2%

CCN(CC)CCOc1cccc2c1C(=O)c1cccc(OCCN(CC)CC)c1C2=O
inactive: SR leukemia 10.3% | RPMI-8226 leukemia 11% | OVCAR-8 ovarian 25.7% | OVCAR-5 ovarian 55.5% | OVCAR-4 ovarian 45.9% | SK-OV-3 ovarian 33.8% | IGROV1 ovarian 33.9% | OVCAR-3 ovarian 47% | HS 578T breast 78.9% | NCI/ADR-RES ovarian 86.5%

O=C1c2ccccc2C(=O)c2c1ccc1c(=O)n(-c3ccccc3C(F)(F)F)nnc21
active: OVCAR-8 ovarian 9.15% | OVCAR-4 ovarian 1.52% | IGROV1 ovarian -27.9% | OVCAR-3 ovarian -17.6% | NCI/ADR-RES ovarian -16.4%
inactive: SR leukemia 31.1% | RPMI-8226 leukemia 18% | OVCAR-5 ovarian 34.2% | SK-OV-3 ovarian 69.9% | HS 578T breast 73.1%

CCn1c(SCc2ccc(C)cc2)nnc1-c1nn(-c2ccc(Cl)cc2Cl)c(-c2ccc(Cl)cc2)c1C
inactive: OVCAR-8 ovarian 12.9% | OVCAR-5 ovarian 26.8% | OVCAR-4 ovarian 16.9% | IGROV1 ovarian 30.8% | OVCAR-3 ovarian 15.8% | HS 578T breast 38.4% | NCI/ADR-RES ovarian 52.1%
active: SR leukemia 6.14% | RPMI-8226 leukemia -3.78% | SK-OV-3 ovarian -7.12%

C=C(C)[C@@H]1CC[C@]2(COCCC#N)CC[C@]3(C)[C@H](CC[C@@H]4[C@@]5(C)Cc6c([nH]c7ccccc67)C(C)(C)[C@@H]5CC[C@]43C)[C@@H]12
inactive: SR leukemia 94.7% | RPMI-8226 leukemia 86.1% | OVCAR-8 ovarian 107% | OVCAR-5 ovarian 89.3% | OVCAR-4 ovarian 88.5% | SK-OV-3 ovarian 100% | IGROV1 ovarian 105% | OVCAR-3 ovarian 93.9% | HS 578T breast 90.6% | NCI/ADR-RES ovarian 98.1%

OCC1OC2C(NC(=S)N2c2ccccc2)C(O)C1O (stereo not given)
inactive: SR leukemia 95.6% | RPMI-8226 leukemia 97.1% | OVCAR-8 ovarian 97.2% | OVCAR-5 ovarian 105% | OVCAR-4 ovarian 110% | SK-OV-3 ovarian 105% | IGROV1 ovarian 121% | OVCAR-3 ovarian 102% | HS 578T breast 88% | NCI/ADR-RES ovarian 105%

CN(C)CCCOc1cccc(NC2=C(Cl)C(=O)C(Nc3cccc(OCCCN(C)C)c3)=C(Cl)C2=O)c1
inactive: SK-OV-3 ovarian 98.2% | NCI/ADR-RES ovarian 74.7%
active: SR leukemia -9.52% | RPMI-8226 leukemia -47.5% | OVCAR-8 ovarian -80.1% | OVCAR-5 ovarian -47.9% | OVCAR-4 ovarian -98.8% | IGROV1 ovarian -67.4% | OVCAR-3 ovarian -96% | HS 578T breast -2.49%
